Measurements as given in PubChem BioAssay AID977607 (Broad Institute, 2014).
The whole screen tested about 1,500 compounds, of which about 460 (31%) were called active. Inconclusive results (about 1%) are left out.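 The calls were made as follows: active = curve reaches 40% activation over neutral controls at an AC40 no higher than the top valid tested concentration; inconclusive = no clear call, values can overlap the other calls; inactive = signal moving opposite to the expected increase, and the rest.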 A selection follows. Entries with a potency or affinity are not part of this list.

Assay: activators of glucose-dependent insulin secretion, dose response, cell-based, INS-1E, Gaussia luciferase, luminescence, cherry-pick, set 2 (AID 977607);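 also: 0% = median of the plate neutral control wells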
Settings: INS-1E GLuc insulin secretion reporter, 2-3 h, active compounds read high; at 35 µM, 100% = signal doubled over neutral wells unless noted

Max activation, inactive:
CCOc1ccc(-c2noc(CCC(=O)NC)n2)cc1OCC -18.4% [at 0.005 µM, 100% = signal doubled over neutral wells], COc1ccc(C(C)=O)cc1Cn1cnc2c(cnn2C)c1=O -12.8% [at 0.015 µM, 100% = signal doubled over neutral wells], Cc1sc2ncn(CC(=O)NCc3ccccc3)c(=O)c2c1C -22.8% [at 0.015 µM, 100% = signal doubled over neutral wells], CCC(=O)Nc1cc2nn(-c3ccc(OC)cc3)nc2cc1C -15.9% [at 3.8 µM, 100% = signal doubled over neutral wells], O=C(Cn1cnc2sc(-c3ccccc3)cc2c1=O)NCCc1ccccc1 -13.9% [at 11 µM, 100% = signal doubled over neutral wells], Cc1cc(-c2ccc(S(=O)(=O)N3CCN(C)CC3)s2)on1 -22.5%, OC(c1ccc(Cl)cc1)C(CN1CCOCC1)c1ccccc1 (stereo unspecified) -24.5%, COC(=O)c1ccc(CNC(=O)CCc2c[nH]c3ccccc23)cc1 -13.7% [at 0.015 µM, 100% = signal doubled over neutral wells], C/C(=N/Oc1nc(C)cc(C)n1)c1ccc(F)cc1 -10.7% [at 3.8 µM, 100% = signal doubled over neutral wells], COc1ccc(-n2c(O)cnc2Nc2nc(C)cc(C)n2)cc1OC -16.8% [at 0.135 µM, 100% = signal doubled over neutral wells], CNc1cc(-c2ccc(OC)c(OC)c2)ncn1 -15.3% [at 0.046 µM, 100% = signal doubled over neutral wells], CNc1ccc(-c2ccccc2OC)cn1 -9.32% [at 1.2 µM, 100% = signal doubled over neutral wells], O=C(NC1CCCC1)c1ccc(Cl)c(S(=O)(=O)N2CCOCC2)c1 23.2% [at 0.42 µM, 100% = signal doubled over neutral wells], Cc1ccccc1CSCc1ccc(C(=O)NCCCN2CCOCC2)o1 -12.1% [at 0.046 µM, 100% = signal doubled over neutral wells], CCOc1ccc2oc(=O)cc(CN3CCOCC3)c2c1 12.7%, CC(C)CC(=O)Nc1c2c(nn1-c1ccc(F)cc1)CS(=O)(=O)C2 -20.4% [at 1.2 µM, 100% = signal doubled over neutral wells], Cc1ccccc1-n1nc2c(c1NC(=O)c1cc3ccccc3oc1=O)CS(=O)(=O)C2 24.5% [at 3.8 µM, 100% = signal doubled over neutral wells], c1ccc(CNc2nc(Oc3ccncc3)c3sccc3n2)cc1 13.8% [at 11 µM, 100% = signal doubled over neutral wells], Cc1cc(Cl)ccc1-c1nc(NCc2ccccc2)nc2ccsc12 -22.5% [at 11 µM, 100% = signal doubled over neutral wells], C[C@@H]1CN([C@H](C)CO)C(=O)CCCn2cc(nn2)CO[C@H]1CN(C)S(=O)(=O)c1cccs1 -22.5% [at 11 µM, 100% = signal doubled over neutral wells], C[C@@H]1CC2=C(C(=O)OC(C)(C)O2)[C@H](c2ccc(F)cc2)O1 -20.8% [at 0.015 µM, 100% = signal doubled over neutral wells], NC(=O)c1ccsc1NC(=O)COC(=O)CNC(=O)c1ccc(Cl)cc1 -11.2% [at 0.005 µM, 100% = signal doubled over neutral wells], CC1(C(=O)NCc2ccccc2)CN(S(C)(=O)=O)CC(=O)N1C1CC1 (stereo unspecified) -10.6% [at 11 µM, 100% = signal doubled over neutral wells], CCN(CCC(=O)O)c1ccccc1 -16.1% [at 0.135 µM, 100% = signal doubled over neutral wells], O=C(Cn1cc(C(F)(F)F)ccc1=O)NCC1CCCO1 (stereo unspecified) -21% [at 0.015 µM, 100% = signal doubled over neutral wells], CC1=NS(=O)(=O)NC(C)(C)C1 51.2% [at 0.42 µM, 100% = signal doubled over neutral wells], COc1ccc(CCNC(=O)COC(=O)c2cncc(Br)c2)cc1OC -19.1%, CCc1ccc(OCC(=O)NC(=S)Nc2ccc(C)cc2C)c(Br)c1 -19.5% [at 0.046 µM, 100% = signal doubled over neutral wells], COCCN(CCOC)Cc1cc(=O)oc2cc(OC)c(Cl)cc12 13.5% [at 11 µM, 100% = signal doubled over neutral wells], O=C(COC(=O)C1CCC1)NC(=O)c1ccccc1 -14.8% [at 11 µM, 100% = signal doubled over neutral wells], CN(C)C(=O)COC(=O)c1cccnc1Nc1ccccc1F -17.2% [at 3.8 µM, 100% = signal doubled over neutral wells], Cc1ccc(OCC(=O)NC(C)c2ccccc2)cc1 (stereo unspecified) 22.7% [at 0.005 µM, 100% = signal doubled over neutral wells], CN(C)N1C(N)=C(C#N)C(c2ccc(F)cc2)C2=C1CCCC2=O (stereo unspecified) 30.5% [at 11 µM, 100% = signal doubled over neutral wells], CN1CCC(N(C)S(=O)(=O)c2ccc(NC(=O)COc3cccc(Cl)c3)cc2)CC1 -15.6%, CCOC(=O)Nc1ccc2c(c1)Sc1ccccc1N2C(=O)CCN1CCOCC1 -19.4% [at 0.0016 µM, 100% = signal doubled over neutral wells], CC(C)OCC(O)CN1CCC(Cc2ccccc2)CC1 (stereo unspecified) -7.86% [at 0.005 µM, 100% = signal doubled over neutral wells], O=C(N1CCOCC1)N1CCN(c2ccccn2)CC1 26.8% [at 1.2 µM, 100% = signal doubled over neutral wells], COc1ccc(CNC(=O)c2cnn3c(C(F)F)cc(C)nc23)cc1 24.2%, CC(=O)N1CCN(c2nnc(-c3ccccc3)c3ccccc23)CC1 -13.9% [at 0.005 µM, 100% = signal doubled over neutral wells], CCOC(=O)c1c(C)[nH]c(C(=O)COC(=O)c2cnccn2)c1C 27%, CCCCn1c(-c2ccncc2)nc2c1c(=O)[nH]c(=O)n2CC(C)C -13.3% [at 3.8 µM, 100% = signal doubled over neutral wells], COc1cc(OC)c(OC)cc1/C=N/n1c(C)nc2ccccc2c1=O -20.7% [at 0.42 µM, 100% = signal doubled over neutral wells], CCCc1cc(NCC2CCCO2)n2c(nc3ccccc32)c1C#N (stereo unspecified) -13% [at 0.015 µM, 100% = signal doubled over neutral wells], O=C(Cc1ccsc1)NNC(=O)c1ccccc1Cl -13.6%, O=C(NCc1ccco1)c1ccc2c(=O)n(CCC3=CCCCC3)c(=O)[nH]c2c1 -21.9%, Cc1cc2nc(-c3ccc(Cl)cc3)c(Cc3ccsc3)n2c(C)c1Br -39.9% [at 11 µM, 100% = signal doubled over neutral wells], COc1ccc(C(=O)NCC(=O)OCC(=O)NC2CCCCCC2)cc1OC 19.5%, COc1ccc(C(=O)NCC(=O)OCC(=O)Nc2sccc2C#N)cc1OC 24.5%, COc1ccc2[nH]c3c(NCCCN4CCCC4=O)ncnc3c2c1 11.2% [at 1.2 µM, 100% = signal doubled over neutral wells], Cc1ccc(S(=O)(=O)/N=C(/Nc2cccc(O)c2)c2ccccc2)cc1 48.6%, COc1cc(C(=O)Nc2cc(C(F)(F)F)ccc2N2CCOCC2)ccc1OCC(=O)N1CCOCC1 -13.6% [at 3.8 µM, 100% = signal doubled over neutral wells], Cc1ccc(C)c(S(=O)(=O)Nc2ccc(C(=O)N3CCC3)cc2)c1 27.7%, Cc1c(-c2cccc(Cl)c2)nc2ccccc2c1C(=O)NC1CC1 35.1% [at 1.2 µM, 100% = signal doubled over neutral wells], Cc1cc(C)cc(Cn2c3ccc(NC(=S)NCc4ccccc4F)cc3c(=O)n2C)c1 -51.1%, COC(=O)c1cccc(-n2c(=O)n(Cc3ccccc3)c(=O)c3[nH]cnc32)c1C 38.9% [at 11 µM, 100% = signal doubled over neutral wells], O=c1c2[nH]cnc2n(-c2ccc(F)cc2)c(=O)n1Cc1ccccc1 25.9% [at 0.42 µM, 100% = signal doubled over neutral wells]
